Source: PubChem
D2 PAM-1: HTS Assay for Positive Allosteric Modulators of the Human D2 Dopamine Receptor: Primary Screen for Potentiators; HEK293 T-REx D2, calcium flux, EC20 dopamine potentiation; hit rate 0.34% among 340,000; potentiation, % at 10 µM; D(2) dopamine receptor (Homo sapiens), P14416;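 active means potentiation over 3 SD above the plate norm, cut at about 30% in these data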; further: 0% is about no effect
Target sequence (P14416 whole entry, looked up): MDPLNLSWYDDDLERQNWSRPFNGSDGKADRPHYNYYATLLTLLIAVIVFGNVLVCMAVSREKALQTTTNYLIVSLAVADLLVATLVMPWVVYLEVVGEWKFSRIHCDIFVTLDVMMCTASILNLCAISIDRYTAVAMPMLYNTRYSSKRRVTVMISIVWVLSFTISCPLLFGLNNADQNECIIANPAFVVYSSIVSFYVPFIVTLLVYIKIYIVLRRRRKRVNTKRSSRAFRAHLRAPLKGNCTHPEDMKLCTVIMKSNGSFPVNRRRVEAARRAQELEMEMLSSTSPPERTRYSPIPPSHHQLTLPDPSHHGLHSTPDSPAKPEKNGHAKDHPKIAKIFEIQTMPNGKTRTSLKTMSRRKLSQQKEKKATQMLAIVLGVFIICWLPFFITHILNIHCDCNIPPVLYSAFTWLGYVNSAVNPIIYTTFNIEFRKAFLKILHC
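Tetracycline-induced HEK293 T-REx cells force-coupled to calcium signalling expressed D2; compounds were pin-added after a 10 s baseline, read kinetically 180 s, then an EC20 dopamine challenge followed with a further 180 s calcium read.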
D2 antagonist: HTS Assay for Allosteric Antagonists of the Human D2 Dopamine Receptor: Primary Screen for Antagonists; hit rate 2% among 340,000; HEK293 TREx D2 cells, calcium flux, dopamine EC80; inhibition, % at 10 µM; D(2) dopamine receptor (Homo sapiens), P14416; in the data active means inhibition above about 30%; inactive means below that, where a call was filed; further: 0% is about no effect
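Compounds are added to dye-loaded, induced HEK293 T-REx cells coupled to calcium release via D2; after a 3 min kinetic read an EC80 dopamine stimulus is given and fluorescence is recorded for 3 more min.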
D2 ag-1: Beta-Arrestin HTS for Positive Allosteric Modulators of the Human D2 Dopamine Receptor: Agonists; DiscoveRx PathHunter D2 beta-arrestin, luminescence, 90 min; 100% = 57 uM dopamine signal; activation, % (no concentration beside the values); D(2) dopamine receptor (Homo sapiens), P14416; hit rate 0.084% among 360,000; in the data active means activation above about 40%; inconclusive means between about 15% and that limit
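Agonist mode: compounds alone added to overnight-plated D2 PathHunter cells for 90 min at 37 C, with 57 uM final dopamine (EC100) defining full response. Beta-arrestin recruitment detected by chemiluminescent reagent, read after 1 h at ambient temperature.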
D2 PAM-2: Beta-Arrestin HTS for Positive Allosteric Modulators of the Human D2 Dopamine Receptor: Potentiators; D(2) dopamine receptor (Homo sapiens), P14416; DiscoveRx D2 beta-arrestin cells, luminescence, 90 min; 100% = 57 uM dopamine signal; potentiation, % (no concentration beside the values); hit rate 0.23% among 360,000; in the data active means potentiation above about 50%; inconclusive means mostly about 30% to 49%
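D2 cells co-treated with compound plus 50 nM dopamine (EC20) for 90 min at 37 deg C to detect potentiation. Beta-arrestin recruitment was read as enzyme-fragment luminescence after 1 h at ambient temperature. Full response was set by 57 uM dopamine.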
D2 ag-2: HTS Assay for Allosteric Agonists of the Human D2 Dopamine Receptor: Primary Screen for Agonists. activation, % at 2 µM. D(2) dopamine receptor (Homo sapiens), P14416. AID 485358, 2010. hit rate 0.53% among 340,000. HEK293 T-REx D2 cells, calcium flux agonist mode;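 active means activation over 3 SD above normal in the single-dose calcium agonist read, cut at about 30% in these data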; further: 0% is about no effect
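Tetracycline-induced HEK293 T-REx cells with force-coupled D2 receptor, plated overnight at 30 C, loaded with no-wash calcium dye. After a 10 s baseline, compound was pin-added and calcium flux read kinetically for 180 s; calcium rises flagged agonists.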
Numbers without * were called inactive; ? = inconclusive; . = not tested or not shown. This is a sample that favours compounds with a hit; in the whole collection about 2.4% have one here.

SMILES	D2 PAM-1	D2 antagonist	D2 ag-1	D2 PAM-2	D2 ag-2
O=c1c2nncn2c2cc(C(F)(F)F)ccc2n1CCNc1ncc(C(F)(F)F)cc1Cl	-3.5	-14.6	-5.4	-2.3	-1.9
COC(=O)C/C=C/[C@@H](C)[C@@H](/C=N/OC[C@@H](C)[C@H](OCc1ccccc1)C(C)C)NS(=O)(=O)c1ccc(C)cc1	2.1	.	.	.	.
CCOc1ccc(C2/C(=C(/O)c3ccc(Cl)cc3)C(=O)C(=O)N2CCCN(C)C)cc1OC (stereo not given)	4.6	45.2*	.	.	0.3
CCc1ccc2[nH]cc(S(=O)(=O)c3ccc(C(C)C)cc3)c(=O)c2c1	-1.0	.	.	.	0.8
Cc1c(Cl)c(C(=O)Nc2nc3ccccc3n2CCN2CCCCC2)nn1C	34.6*	-15.4	.	.	-1.0
O=S(=O)(N/N=C/c1ccc(N2CCOCC2)cc1)c1ccc(Br)cc1	30.9*	1.9	-2.2	-8.4	0.1
COc1cc(NC(=O)c2ccccc2OCc2ccccc2)cc(OC)c1OC	-7.2	-3.6	-0.5	55.6*	-1.0
CN(C(=O)COC(=O)C1CCN(S(=O)(=O)c2ccc3c(c2)OCCO3)CC1)c1ccccc1	7.0	6.1	-1.1	-5.6	0.7
Cc1ccc(/C=N/NC(=O)CSc2nnc(-c3ccc(Cl)cc3)n2-c2ccccc2)o1	-0.6	-19.3	?	87.6*	-1.2
COC(=O)CN1C(=O)C(C)(C)Oc2ccc(C(=O)Nc3ccccc3F)cc21	31.1*	18.5	2.7	-2.6	-0.7
CC(=O)N1CCc2cc(Br)cc(S(=O)(=O)CCC(=O)N3CCN(c4cccc(C)c4C)CC3)c21	-1.8	.	.	.	0.8
CCN(C/C=C/c1ccccc1OC)Cc1ccccc1	-29.7	80.0*	1.2	-26.4	-0.4
CCOC(=O)c1[nH]c2c(c1-c1ccccc1)C(=O)CC(c1ccccc1)C2 (stereo not given)	-5.5	30.8*	-0.5	-0.7	1.4
Brc1ccc(-c2cn3c(n2)SCC3)cc1	19.1	33.1*	2.6	-2.2	-1.1
Cc1ccc(C)c(Nc2cc(C(=O)NC3CCCC3)c3ccccc3n2)c1	2.4	.	.	.	0.6
O=C(c1cccs1)N1CCCc2cc(NS(=O)(=O)c3cc(F)ccc3F)ccc21	.	.	.	.	0.1
COc1ccc(CNC(=S)Nc2ccc(F)c(Cl)c2)cc1	7.0	68.2*	0.7	-15.2	1.8
Cc1ccc(CSCC(=O)N2CCCC2)cc1	5.3	32.8*	-4.6	-1.8	1.4
Cc1cc(C)c(NC(=O)C(C)N2CCCCCC2)c(C)c1 (stereo not given)	1.4	-10.8	-2.5	-4.4	-0.2
O=[N+]([O-])c1ccccc1-c1ccc(CN2CCN(c3ccccc3)CC2)o1	-21.5	52.3*	?	-18.0	22.8
CCn1cnc2c1c(=O)n(Cc1csc(-c3ccccc3)n1)c(=O)n2Cc1ccccc1	7.0	4.3	-0.3	-0.9	1.0
COc1ccc(/C=C2\SC(c3ccc(C)cc3)=NC2=O)cc1OC	0.6	4.5	-6.6	-11.3	7.4
COc1ccc(N2C(=O)CCC2=O)cc1	16.9	34.1*	-1.6	4.4	0.4
COc1ccc(NC(=O)Cc2cccs2)cc1S(=O)(=O)N1CCCCC1	.	.	0.0	-20.6	.
Cc1noc(-c2ccc(Cl)cc2)c1C(=O)O/N=C(\N)c1ccc(C(C)(C)C)cc1	.	.	47.1*	150.7*	.
SMILES	D2 PAM-1	D2 antagonist	D2 ag-1	D2 PAM-2	D2 ag-2
COc1cccc(NC(=O)C2CCCN(c3ncnc4onc(-c5ccc(F)cc5)c34)C2)c1 (stereo not given)	3.8	.	.	.	0.9
COc1ccc(CCNC(=O)C(NS(=O)(=O)c2ccc3c(c2)CCN3C(C)=O)C(C)C)cc1OC (stereo not given)	31.7*	4.7	.	.	-0.3
O=C(Nc1ccnn1C1CCN(Cc2ccccn2)CC1)c1cccc(F)c1	4.8	8.9	-2.2	-9.7	1.7
Cc1c(NC(=O)c2cccc(NC(=O)Cc3ccc(Cl)cc3)c2)c(=O)n(-c2ccccc2)n1C	0.7	32.7*	-1.6	-1.0	0.4
C/C(Cn1nnc([N+](=O)[O-])n1)=N\NC(=O)c1ccccc1	1.9	-7.3	6.8	58.8*	0.7
Cc1nc2ccccc2c2oc(C(=O)N3CC(C)CC(C)C3)cc12 (stereo not given)	31.0*	3.7	-0.4	-2.6	-0.7
Cc1cc(C)nc(/N=C(\N)Nc2ccc(S(=O)(=O)O)cc2)n1	-1.4	-8.8	2.2	6.3	1.6
Cc1ccc(Oc2cnc3ccccc3n2)cc1	-6.3	-3.9	-3.0	-2.5	1.1
Cc1ccc(S(=O)(=O)n2ccc3cccnc32)cc1	-2.6	37.3*	-0.8	-8.1	0.6
COc1ccc(Oc2c(C)oc3cc(OC(=O)N4CCOCC4)ccc3c2=O)cc1	41.6*	4.4	0.3	-5.6	0.3
Fc1ccc(N2CCN(Cc3c[nH]c4ccccc34)CC2)cc1	-22.8	92.8*	.	.	2.3
COc1ccccc1N/C(N)=N/c1nc(C)cc(C)n1	-13.3	-0.4	-4.0	-15.9	0.6
Cc1ccc(-c2nc(C)c(CCNC(=O)C(=O)Nc3cc(C)ccc3C)s2)cc1	7.6	.	.	.	0.2
c1ccc2c(c1)CCCN2Cc1nnnn1CC1CCCO1 (stereo not given)	32.3*	-21.8	-6.6	-9.5	-0.2
CC1(CC(=O)N/N=C/c2ccc(OCc3ccc(Cl)cc3Cl)cc2)OCCCO1	-4.5	14.7	3.0	1.5	-0.1
CCOC(=O)c1ccc2c(c1)N(CC(=O)N1CCCCC1)C(=O)C(C)(C)O2	-5.9	15.3	-1.8	-2.6	-0.6
c1coc(CNc2nc(-c3ccncc3)cs2)c1	32.1*	.	2.3	13.2	.
O=C(NCc1ccccc1Cl)c1nnc(Cc2cccc(F)c2)o1	-5.2	.	.	.	1.1
O=C(Nc1cccc(Br)c1)Nc1nc2c(s1)CCCCCC2	3.7	.	.	.	.
Cc1c(Cl)cccc1NC(=O)CN1C(=O)CSc2ccc(S(=O)(=O)N3CCCC3)cc21	-3.0	.	.	.	0.4
COc1ccc(C2NC(=O)NC(C)=C2C(=O)OCc2ccccc2)cc1 (stereo not given)	3.8	4.0	8.2	4.5	-2.2
O=C(Nc1nc(-c2ccc(S(=O)(=O)N3CCOCC3)cc2)cs1)c1ccccc1	32.6*	0.8	1.3	?	-1.1
CCOc1nc(-c2ccc(C)cc2)ccc1-c1noc(-c2ccccc2F)n1	-4.3	.	.	.	2.5
O=C(NCc1ccccc1)c1n[nH]nc1-c1ccccc1O	8.2	30.8*	-0.5	-8.0	0.0
CCC(Sc1nc2ccncc2[nH]1)C(=O)Nc1ccc(F)cc1 (stereo not given)	25.6	.	.	.	0.8
O=C(N/N=C/c1cc(Br)cs1)c1c[nH]c2ccccc12	4.5	2.3	-10.6	-14.1	0.4
COc1ccc(C2Nc3ccccc3C(=O)N2c2ccccc2)cc1CN1CCOCC1 (stereo not given)	-0.9	30.1*	3.5	-12.6	0.3
